Experimental data as given in PubChem BioAssay (Tox21).
Results filed as inconclusive are left out. Active and inactive are the calls of the source. Unless noted, calls come from the whole dose curve; as a rule, active = well fitted curve in the direction sought with a large enough effect in the repeat runs; inconclusive = weak or mixed curves; inactive = no such curve, though single readings can be large; an effect the other way counts as inactive or inconclusive.

Experiments:
[1] = qHTS assay for small molecule agonists of the p53 signaling pathway (AID 651631; calls by dose curve; note: nearly all actives have a fitted effect of over 15% in size; note: potency is the fitted concentration of half-maximal effect)
Summary of the method: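 Quantitative high-throughput format: 4,000 p53RE-bla HCT-116 cells/well, 5 h pre-incubation, 16 h compound exposure at 37 °C, 2 h room-temperature substrate step, fluorescence intensity measured.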

[2] = qHTS assay for small molecules that induce genotoxicity in human embryonic kidney cells expressing luciferase-tagged ATAD5 (AID 651632); note: nearly all actives have a fitted effect of over 15% in size; note: potency is the fitted concentration of half-maximal effect
Summary of the method: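 A rise in luciferase signal from ATAD5-tagged HEK293T cells marks genetic stress. Cells were exposed to compounds for 16 hr at 37C, 5% CO2, then luciferase was quantified after a 30 min room-temperature incubation with Amplite.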

[3] = qHTS assay for small molecule agonists of the p53 signaling pathway - cell viability (AID 651633; calls by dose curve; note: nearly all actives have a fitted effect of over 30% in size; note: potency is the fitted concentration of half-maximal effect)
Summary of the method: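 p53RE-bla cells were treated with compound for 16 hours at 37 C. Cytotoxicity was then measured as CellTiter-Glo luminescence after 30 min at room temperature.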

[4] = qHTS assay for small molecules that induce genotoxicity in human embryonic kidney cells expressing luciferase-tagged ATAD5 - cell viability (AID 651634; calls by dose curve; note: nearly all actives have a fitted effect of over 25% in size)
Summary of the method: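 Cytotoxicity counter-readout: after 15.5 hr compound treatment at 37C, live-cell protease activity in ATAD5-luciferase HEK293T cells measured by CellTiter-Fluor fluorescence, 30 min development at 37C.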

[5] = qHTS assay to test for compound auto fluorescence at 590 nm (red) in HepG2 cells (AID 720674)
Summary of the method: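 HepG2 cells, 2,000 per well in MEM with 10% FBS, attached overnight at 37 C, then got 23 nL compound or DMSO. After 1 hr at 37 C, 5% CO2, red fluorescence was read at 540/590 nm against Rose Bengal sodium as reference.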

[6] = qHTS assay to test for compound auto fluorescence at 535 nm (green) in HepG2 cells (AID 720675)
[7] = qHTS assay to test for compound auto fluorescence at 460 nm (blue) in HEK293 cells (AID 720678)
Summary of the method: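 Measured: blue fluorescence (Ex 405/Em 460 nm) of compound-treated HEK293 cells, incubated overnight at 37C with 5% CO2 and scaled to triamterene equivalents.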

[8] = qHTS assay to test for compound auto fluorescence at 590 nm (red) in HEK293 cells (AID 720679)
Summary of the method: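 Using HEK293 cells at 2,000 per well, the screen added 23 nL of each compound after cell attachment and incubated overnight (37C, 5% CO2). The plate reader then captured red-label fluorescence, Ex/Em 540/590nm.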

[9] = qHTS assay to test for compound auto fluorescence at 535 nm (green) in HEK293 cells (AID 720680)
[10] = qHTS assay to test for compound auto fluorescence at 460 nm (blue) in HEK293 cell free culture (AID 720681)
Summary of the method: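 Compounds were added to cell-free DMEM with 10% FBS and fluorescence read directly. The blue channel used 405 nm excitation and 460 nm emission, with triamterene as the reference fluorophore.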

[11] = qHTS assay to test for compound auto fluorescence at 535 nm (green) in HEK293 cell free culture (AID 720682)
Summary of the method: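 Measurement is a direct plate read of green fluorescence (485 nm in, 535 nm out) after compound addition to serum-supplemented DMEM lacking cells, with fluorescein used to express intensities.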

[12] = qHTS assay to test for compound auto fluorescence at 590 nm (red) in HepG2 cell free culture (AID 720684)
Summary of the method: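 Rose Bengal sodium served as the reference for red signal. Test compounds were dispensed into serum-containing MEM (10% FBS) without cells, and plates were read at 540/590 nm.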

[13] = qHTS assay to test for compound auto fluorescence at 460 nm (blue) in HepG2 cell free culture (AID 720685)
Summary of the method: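 Cell-free plates of MEM plus 10% FBS received 23 nL compound or DMSO vehicle; blue-channel (405/460 nm) intensity scored against triamterene as reference fluorophore.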

[14] = qHTS assay to test for compound auto fluorescence at 535 nm (green) in HepG2 cell free culture (AID 720686)
[15] = qHTS assay to test for compound auto fluorescence at 460 nm (blue) in HepG2 cells (AID 720687)
Summary of the method: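 HepG2 cells in MEM with 10% FBS, attached overnight at 37 C, were exposed to compound or DMSO for 1 hr at 37 C, 5% CO2. Blue fluorescence was read at 405/460 nm, with triamterene as reference fluorophore.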

[16] = target: Glucocorticoid receptor (Homo sapiens) (UniProt P04150); experiment: qHTS assay to identify small molecule agonists of the glucocorticoid receptor (GR) signaling pathway (AID 720691; active = well fitted activation curve with a large enough effect in the signal ratio in the repeat runs, not every such curve was filed as active; the % refers to the signal ratio)
Summary of the method: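 Agonist-mode qHTS in HeLa cells stably expressing a glucocorticoid-response-element beta-lactamase reporter. Fluorescence intensity read with FRET substrate (2 h, room temperature) after 18 h compound treatment at 37 C.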

[17] = target: Glucocorticoid receptor (Homo sapiens) (UniProt P04150); experiment: qHTS assay to identify small molecule antagonists of the glucocorticoid receptor (GR) signaling pathway (AID 720692; active = well fitted inhibition curve with a large enough effect in the signal ratio in the repeat runs, not every such curve was filed as active; the % refers to the signal ratio; note: potency is the fitted concentration of half-maximal effect)
Summary of the method: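 Inhibition of dexamethasone-driven (5 nM final) beta-lactamase expression was measured in GRE-reporter HeLa cells over 18 h at 37C. Fluorescence was read after 2 h with the B/G FRET substrate at room temperature.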

[18] = qHTS assay for small molecule disruptors of the mitochondrial membrane potential - cell viability (AID 720634; calls by dose curve;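 note: human HepG2 liver cancer cells; series mostly up to about 83 µM; nearly all actives have a fitted effect of over 20% in size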)
Summary of the method: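 Cytotoxicity was quantified from ATP content by CellTiter-Glo luminescence in the same wells as the MMP dye read-out. HepG2 (2,000 cells/well) were plated overnight and exposed to compounds for 1 hr at 37 C.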

[19] = qHTS assay for small molecule disruptors of the mitochondrial membrane potential (AID 720635); note: potency is the fitted concentration of half-maximal effect
Summary of the method: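 HepG2 cells exposed to compound 1 hr at 37C, then Mito-MPS dye 30 min. Ratio read of aggregate (540/590 nm) versus monomer (490/535 nm) fluorescence.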

[20] = qHTS assay to test for compound auto fluorescence at 590 nm (red) in HEK293 cell free culture (AID 720683)
Summary of the method: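 Cell-free wells of DMEM with 10% FBS received compound, and intrinsic fluorescence was read at excitation/emission 540/590 nm. Values expressed as equivalence to Rose Bengal sodium.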

Measured: Potency

Chain of Glucocorticoid receptor (Homo sapiens) (P04150 whole entry, looked up): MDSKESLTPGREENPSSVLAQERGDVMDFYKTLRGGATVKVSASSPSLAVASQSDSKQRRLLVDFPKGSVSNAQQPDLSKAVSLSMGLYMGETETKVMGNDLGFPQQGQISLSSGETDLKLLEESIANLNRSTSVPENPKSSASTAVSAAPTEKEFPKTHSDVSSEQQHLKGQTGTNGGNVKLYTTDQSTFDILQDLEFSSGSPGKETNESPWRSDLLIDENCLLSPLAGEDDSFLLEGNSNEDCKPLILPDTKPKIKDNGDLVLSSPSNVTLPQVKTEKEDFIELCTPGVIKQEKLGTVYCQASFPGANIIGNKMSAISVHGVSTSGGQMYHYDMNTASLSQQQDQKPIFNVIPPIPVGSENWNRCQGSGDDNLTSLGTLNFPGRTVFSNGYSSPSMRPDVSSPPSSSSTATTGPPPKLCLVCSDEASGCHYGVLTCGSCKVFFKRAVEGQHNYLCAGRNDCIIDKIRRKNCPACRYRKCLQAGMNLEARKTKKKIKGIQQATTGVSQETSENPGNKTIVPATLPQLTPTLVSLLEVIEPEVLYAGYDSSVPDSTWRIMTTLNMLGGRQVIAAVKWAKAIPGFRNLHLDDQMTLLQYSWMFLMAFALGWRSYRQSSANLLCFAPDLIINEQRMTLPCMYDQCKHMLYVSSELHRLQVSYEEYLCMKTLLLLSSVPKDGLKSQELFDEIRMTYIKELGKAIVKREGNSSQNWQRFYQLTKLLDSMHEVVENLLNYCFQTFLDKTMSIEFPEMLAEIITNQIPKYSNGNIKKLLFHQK

C=C[Si]1(C)O[Si](C)(C=C)O[Si](C)(C=C)O[Si](C)(C=C)O1 (centres undefined)
not listed: [18] | [19] | [20]
inactive: all other assays above

CC(=O)c1cccnc1
not listed: [4] | [9] | [17] | [20]
inactive: all other assays above

CCCCCCCCCCCCSC#N
not listed: [17] | [18] | [19]
inactive: all other assays above

CO[C@@H]1[C@@H](O[C@@H]2O[C@H](C)[C@@H](O[C@H]3C[C@@](C)(O)[C@@H](O)[C@H](C)O3)[C@H](N(C)C)[C@H]2O)[C@@H](CC=O)C[C@@H](C)[C@@H](O[C@@H]2CC[C@H](N(C)C)[C@@H](C)O2)/C=C/C=C/C[C@@H](C)OC(=O)C[C@H]1OC(C)=O
not listed: [4] | [11] | [17] | [19]
inactive: all other assays above

C=CC(C)(O)CC/C=C(/C)CCC=C(C)C (centres undefined)
not listed: [4] | [9] | [12] | [17] | [19]
inactive: all other assays above

CC1(C)CC(=O)CC(C)(C)N1
not listed: [4] | [12]
inactive: all other assays above

CCCCOC(=O)C(C)Oc1ccc(Oc2ccc(C(F)(F)F)cn2)cc1 (centres undefined)
not listed: [4] | [11] | [17]
inactive: all other assays above

O=C(O)c1cc(C(=O)O)c(C(=O)O)cc1C(=O)O
not listed: [18] | [19]
inactive: all other assays above

Cc1ccc2c(Cl)cc(Cl)c(O)c2n1
active: [1] 2.37 µM | [2] 5.96 µM | [3] 0.944 µM | [19] 9.44 µM | [17] 16.9 µM
not listed: [4] | [18] | [20]
inactive: all other assays above

CC(C)CCCCCOC(=O)CS
not listed: [18] | [19]
inactive: all other assays above

COC(=O)Cc1cccc2ccccc12
not listed: [4] | [18] | [19]
inactive: all other assays above

Nc1ncnc2c1ncn2[C@@H]1O[C@H](CO)[C@@H](O)[C@H]1O
not listed: [5] | [17] | [18] | [19] | [20]
inactive: all other assays above

C[C@H](CN1CCCC1)C(=O)c1ccc(C(F)(F)F)cc1
not listed: [4]
inactive: all other assays above

CC(C)CCCCCCCOC(=O)c1ccc(C(=O)OCCCCCCCC(C)C)c(C(=O)OCCCCCCCC(C)C)c1
not listed: [4] | [12]
inactive: all other assays above

CCOc1cc(OCC)c(C(C)=O)cc1OCC
not listed: [4] | [17] | [18] | [19]
inactive: all other assays above
